Hit rate of the full screen: of about 360,000 compounds, about 780 (0.22%) were called active. Inconclusive results (about 4%) are left out. This is one part of a sample in which actives are shown more often than they occur. No stated cut-off is given here; in the data, active means inhibition above about 35% (passing the limit was not always enough); inconclusive means no clear call, values can overlap the other calls.
Each molecule was assayed on Botulinum neurotoxin type F light chain protease (Clostridium botulinum) (assay: BoNT/F light chain protease inhibitors, primary screen, biochemical, flow cytometry, MLPCN library (AID 588497; further: plate controls were buffer without enzyme for full effect and enzyme alone for no effect)). Settings: Multiplex microsphere protease cleavage assay, at 10 µM, active compounds read high.

How did the inhibition turn out when `C=C1C(=O)[C@]23C[C@H]1CCC2[C@@]1(C)C(C[C@@H]3O)[C@](C)(C(=O)O)CC[C@@H]1O` (stereo partly drawn) was run?
The inhibition was 6.7% (inactive).

For `Cc1ccc(NS(=O)(=O)c2cc3c(cc2Br)NC(=O)CO3)cc1C`, which inhibition is on record?
Its inhibition is 0.3% (inactive).

Which inhibition does the source give for `O=C(Nc1nnc(C2CC2)s1)c1ccccn1` here?
Its inhibition is -19.8% (inactive).

`COc1cc(/C=C2\SC(=S)N(Nc3ncc(C(F)(F)F)cc3Cl)C2=O)cc(OC)c1OC` was tested. Which inhibition did it give?
Its inhibition is 43.1% (active).

Which inhibition does the source give for `Cc1ccc2nc(-c3ccccc3)c(CC3CCCCC3)n2c1` here?
The inhibition was -7.4% (inactive).

With `CNS(=O)(=O)c1cccc(C(=O)NC2CCCc3ccccc32)c1` (stereo not drawn) as the molecule, how does the inhibition read?
The inhibition was 2.8% (inactive).

`CC(C)Oc1cc(F)ccc1-c1cc(C(=O)Nc2cccc(Cl)c2)[nH]n1` was tested. Which inhibition did it give?
Its inhibition is -7.1% (inactive).

For `COc1ccc(Cl)cc1-c1cc(C(=O)Nc2cc(OC)c(OC)c(OC)c2)[nH]n1`, which inhibition is on record?
Its inhibition is -0.6% (inactive).

How did the inhibition turn out when `Cc1ccc(C(NC(=O)C2CCN(CCOc3ccc(Cl)cc3Cl)CC2)c2ccccn2)cc1` (stereo not drawn) was run?
Its inhibition is 4.2% (inactive).

Which inhibition does the source give for `COc1cc(C(=O)N2CCN(C3CCC(C)CC3)CC2)cc(OC)c1OC` (stereo not drawn) here?
The inhibition was -2.2% (inactive).

With `COc1cc2cc(CN(CCN3CCCC3)C(=O)Nc3ccccc3Cl)c(=O)[nH]c2cc1OC` as the molecule, how does the inhibition read?
Its inhibition is 56.9% (active).

With `COc1ccc(CC(N)c2csc(NC(=O)Nc3ccc(C(C)C)cc3)n2)cc1` (stereo not drawn) as the molecule, how does the inhibition read?
The inhibition was -11.1% (inactive).

`COc1ccccc1CNC(=O)C1CCN(S(C)(=O)=O)CC1` was tested. Which inhibition did it give?
The inhibition was -1.3% (inactive).

For `CCOc1nnc(C)c2c(C)n(-c3cccc(Cl)c3)nc12`, which inhibition is on record?
Its inhibition is 46.5% (active).

Which inhibition does the source give for `CC1=C(C(=O)N(C(C)C)C(C)C)CC(CC(=O)NCC2CCCCC2)C(=O)N1Cc1ccccc1` (stereo not drawn) here?
The inhibition was -6.1% (inactive).

With `CCOc1ccc(CCN2C(=S)N([C@@H](CC(C)C)CN3CCC[C@@H]3CN3C(=S)NC[C@@H]3Cc3ccc(O)cc3)C[C@@H]2CC(C)C)cc1` as the molecule, how does the inhibition read?
Its inhibition is -7.7% (inactive).

For `CCOc1ccc(NC(=O)CC(Cc2ccc(Cl)cc2)C(=O)O)cc1` (stereo not drawn), which inhibition is on record?
Its inhibition is 42.9% (active).

Which inhibition does the source give for `CCCNC(=O)c1cc2c(c(-c3cccc(-c4ccc(C#N)cc4)c3)n1)[C@@H](CCO)N(C(=O)CC)C2` here?
Its inhibition is -8.6% (inactive).

With `O=C(O)c1cc(S(=O)(=O)NC2CCCc3ccccc32)ccc1O` (stereo not drawn) as the molecule, how does the inhibition read?
Its inhibition is 49% (active).

`CC1Cc2ccccc2N1C1=CC(=O)CC(C)(C)C1` (stereo not drawn) was tested. Which inhibition did it give?
Its inhibition is -1.7% (inactive).

Which inhibition does the source give for `CCn1cc(C(=O)N2CCN(C3CCCCC3)CC2)c2cc(OC)c(OC)cc2c1=O` here?
Its inhibition is 35% (active).

How did the inhibition turn out when `Cc1cccc(C)c1NC(=S)N1CCCCCC1` was run?
Its inhibition is 4.7% (inactive).

How did the inhibition turn out when `CN(C(=O)CN1CCN(c2cc(-c3ccc(OCc4ccccc4)cc3)ncn2)CC1)c1ccccc1` was run?
Its inhibition is -2.5% (inactive).

For `CCc1nc2c(OCc3ccc(Cl)cc3Cl)cccn2c1N(C)C(=O)C(C)C`, which inhibition is on record?
The inhibition was -7.2% (inactive).

Which inhibition does the source give for `COc1ccc(/C=C/C(=O)c2c(O)cc(OC)cc2OC)cc1` here?
Its inhibition is -3.2% (inactive).

Which inhibition does the source give for `COC(=O)[C@]12CCCCC=C1N(CCC1=CCCCC1)C(=O)[C@H](CC(=O)NCC1CCCCC1)C2` here?
Its inhibition is 5.5% (inactive).

For `C=CCn1c(SCc2c(C)noc2C)nc2sc3c(c2c1=O)CCC(C)C3` (stereo not drawn), which inhibition is on record?
The inhibition was -1.6% (inactive).

How did the inhibition turn out when `O=C(NCCN1CCOCC1)c1ccccc1N1C(=O)[C@@H]2Cc3c([nH]c4ccccc34)C(c3cccc(Cl)c3)N2C1=O` (stereo partly drawn) was run?
Its inhibition is -6.1% (inactive).

Which inhibition does the source give for `COC(=O)[C@@]1(Sc2ccc(C)cc2)CC(=O)N(c2cccc(SC)c2)[C@@H]1c1ccccc1` here?
Its inhibition is 4.9% (inactive).

Which inhibition does the source give for `CCCCOCCCNC(=O)C[C@@H]1C[C@@]2(C(=O)OC)CCCCC=C2N(CCC2=CCCCC2)C1=O` here?
The inhibition was 7.8% (inactive).

`C[C@H]([C@@H](O)[C@@H](O)[C@@H](C)C(C)(C)C)[C@H]1CC[C@H]2C3CC[C@H]4C[C@H](OS(=O)(=O)O)[C@@H](OS(=O)(=O)O)C[C@]4(C)[C@H]3CC[C@]12C` (stereo partly drawn) was tested. Which inhibition did it give?
The inhibition was 7.2% (inactive).

`COc1ccc(-c2ccc(C(=O)NCCN3CCOCC3)c3occc23)c(C)c1` was tested. Which inhibition did it give?
The inhibition was -4.4% (inactive).

For `COc1cc(/C=C/C(=O)N2c3ccccc3Sc3ccc(C(F)(F)F)cc32)cc(OC)c1OC`, which inhibition is on record?
Its inhibition is -24.7% (inactive).

For `Cc1nc2c(OCc3cccc(Cl)c3)cccn2c1N(C)CC1CC1`, which inhibition is on record?
Its inhibition is -6.3% (inactive).

For `Cc1ccc(NC(=O)c2ccco2)cc1`, which inhibition is on record?
The inhibition was -6% (inactive).

Which inhibition does the source give for `CN(C)c1ccc(C=C2C(=O)OC3(CCCC3)OC2=O)cc1` here?
Its inhibition is 6.6% (inactive).

With `Fc1cccc(Cc2c(-c3ccc(Cl)cc3)nc3ccc(Cl)cn23)c1` as the molecule, how does the inhibition read?
Its inhibition is -6% (inactive).

`Cc1cccc(-c2cnc(C(O)c3ccc4ccccc4c3)[nH]2)c1` (stereo not drawn) was tested. Which inhibition did it give?
The inhibition was -3.1% (inactive).

For `O=C1Nc2ccccc2NC(c2ccc3c(c2)OCO3)=C1N(Cc1ccc(F)cc1)C(=O)c1ccco1`, which inhibition is on record?
Its inhibition is -0.6% (inactive).

How did the inhibition turn out when `O=C(Cc1ccccc1[N+](=O)[O-])N1CCN(Cc2ccc3c(c2)OCO3)CC1` was run?
The inhibition was -12.3% (inactive).

Which inhibition does the source give for `Cc1cc(=O)n(C)c(=O)n1CCCNc1ccccc1` here?
The inhibition was 6.9% (inactive).

How did the inhibition turn out when `CCN(CC)C(=O)CN(c1cccc(OC)c1)S(=O)(=O)c1ccc(C)cc1` was run?
The inhibition was -9.7% (inactive).

With `COC(=O)C[n+]1cccc2ccccc21` as the molecule, how does the inhibition read?
Its inhibition is 10% (inactive).

For `CC(C)Cc1nnc(NC(=O)CN2C(=O)NC3(CCCCC3)C2=O)s1`, which inhibition is on record?
Its inhibition is 7.7% (inactive).

How did the inhibition turn out when `CCOC(=O)C(C)n1cnc2c(nnn2-c2cccc(OC)c2)c1=O` (stereo not drawn) was run?
Its inhibition is 18.5% (inactive).

For `CN1CCN(c2ccc(NC(=O)c3cc(Cl)c4c(c3)OCCO4)cc2)CC1`, which inhibition is on record?
The inhibition was -0.9% (inactive).

Which inhibition does the source give for `CC(C)Cc1ccc(-c2cc3nc(NCc4cccc(Cl)c4)ccn3n2)cc1` here?
The inhibition was -1.6% (inactive).

How did the inhibition turn out when `CC(=O)Nc1cc(-c2ccccc2F)cn2c(-c3cccc(C(F)(F)F)c3)cnc12` was run?
The inhibition was 1.3% (inactive).

`COc1ccccc1NC(=O)C1CCCN(c2cc(C)nc3ncnn23)C1` (stereo not drawn) was tested. Which inhibition did it give?
The inhibition was 4.8% (inactive).

With `CCOc1ccc(NC(=O)CC2NCCNC2=O)cc1` (stereo not drawn) as the molecule, how does the inhibition read?
Its inhibition is -3.7% (inactive).

`Cc1cccnc1C(NC(=O)C1CCN(Cc2ccc(Cl)c(Cl)c2)CC1)c1ccc(Cl)cc1` (stereo not drawn) was tested. Which inhibition did it give?
The inhibition was -0.6% (inactive).

Which inhibition does the source give for `O=C(NC(c1ccc(Cl)cc1)c1cnccn1)C1CCN(Cc2ccc(Cl)cc2)CC1` (stereo not drawn) here?
Its inhibition is -2.2% (inactive).

For `O=S(=O)(NC1CCCCC1N1CCCCC1)c1ccc(Cl)cc1` (stereo not drawn), which inhibition is on record?
The inhibition was 24.7% (inactive).

With `OC[C@@H]1CN(Cc2ccc(-c3ccccc3)cc2)C[C@H](n2cnc3c(NC4CCCC4)ncnc32)O1` as the molecule, how does the inhibition read?
Its inhibition is -4.6% (inactive).

For `CCn1cc(C(=O)NCC2COc3ccccc3O2)c2cc(OC)c(OC)cc2c1=O` (stereo not drawn), which inhibition is on record?
Its inhibition is -4.2% (inactive).

How did the inhibition turn out when `CCN1CCN(C(C(=O)NC2CCCC2)c2cc3c(cc2[N+](=O)[O-])OCO3)CC1` (stereo not drawn) was run?
The inhibition was 35.9% (active).

How did the inhibition turn out when `Cc1cccc(OCC(=O)Nc2ccc(NC(=O)c3ccco3)c(C)c2)c1` was run?
Its inhibition is 17.3% (inactive).

For `Clc1nc(NC2CCCC2)nc(N2CCOCC2)n1`, which inhibition is on record?
Its inhibition is 53.9% (active).

Source: PubChem BioAssay AID588497 (NMMLSC, 2011)
